We go through 93 molecules from ChEMBL document CHEMBL3988442, “University of Dundee, Small-Polar-MMV Screening Library” (2021).

Screen size: about 48,000 compounds; about 13,000 (27%) showed an effect of 50% or more. Some of the results follow.

In this test the test system is Wolbachia pipientis. As to the kind of experiment: Anti-Wolbachia Cell-Based Screen. Format: functional. On the set-up: scale not given: in the data most compounds retested in dose-response had high values. The following applies: 5 µM.
`CCc1ccc(OCC(O)CN2CCN(S(C)(=O)=O)CC2)cc1` (stereo not drawn): the “Percent Effect” value stood at 13.83%. The figure for `CS(=O)(=O)NC(=O)CCc1cccc(OC2CCCC2)c1` is 2.726%. With `Cc1nn(C)c2c(NCc3cccnc3)nc(C3CC3)nc12`, the “Percent Effect” value is -0.9652%. With `CN(C)c1ccccc1C(=O)N1C[C@@H](CN2CCCCC2)[C@@H](CO)C1` the figure was -1.886%; with `CS(=O)(=O)N1CC[C@]2(O)CCN(CCCC(=O)c3ccccc3)C[C@@H]2C1`, 92.75%.

As to `Cc1ccc(-c2ccc(=O)n(CC(=O)Nc3nccs3)n2)cc1`, the “Percent Effect” value came to 124.1%.

For `CC(C#N)CSc1ccccc1NCC(=O)NC(C1CC1)C1CC1` (stereo not drawn), the “Percent Effect” value is on record as -11.19%. With `CCc1cc(N2CCC(NCCc3ccccc3F)CC2)nc(C)n1` the figure was 82.1%; with `C[C@@H]1CN(C(=O)CCN2CCOCC2)CC[C@]1(C)O`, -11.44%; with `Cc1ccc([C@@H]2CN(C(=O)c3ccc[nH]3)C[C@H]2NC(=O)C2CC2)cc1`, 0.8109%. With `Cc1cc(C)cc(OCCC(=O)N2CCOCC2c2ncon2)c1` (stereo not drawn) the figure was -11.58%; with `CC(=O)Nc1ncc(S(=O)(=O)N2CCN(C3CCCCC3)CC2)s1`, -4.636%; with `CN(CC1CC1)C(=O)CN(Cc1cccc(O)c1)C1CCC(O)CC1` (stereo not drawn), -10.37%. With `Cc1cc(C)n(-c2cncc(NCCNC(=O)C(C)C)n2)n1` the figure was 1.534%.

For the molecule `COC(=O)c1cc(NC(=O)NCC2CCS(=O)(=O)C2)ccc1Cl` (stereo not drawn), the “Percent Effect” value came to -31.29%. With `Cc1ncc(C(=O)N2CCC(N3CCc4ccccc4C3)CC2)c(O)n1` the figure was -7.9%; with `CC(Nc1ccc(CCN2CCCCC2)cc1)C(=O)N(C)CCC#N` (stereo not drawn), -7.662%; with `CCCS(=O)(=O)N1C[C@@H]2COC[C@]2(CN2CCOCC2)C1.O=C(O)C(F)(F)F`, -7.734%. The figure for `CCCN1CC2(CCN(C)CC2)CC1C(=O)NCc1cc(C)nn1C` (stereo not drawn) is 6.557%. With `CN(C)c1nccc(C2CN(c3cnccn3)CCO2)n1` (stereo not drawn) the figure was 85.29%.

Regarding `COCC(=O)N1CCOC(c2cccc(-c3cncnc3)n2)C1` (stereo not drawn), the “Percent Effect” value is given as 151.1%. With `O=C(NCCC(=O)N1CCCCCC1)c1c(O)cc(F)cc1F` the figure was 4.152%. With `CC1CN(C)CCN1C(=O)c1cnn(-c2ccc(Cl)cc2)c1` (stereo not drawn) the figure was 3.844%; with `Cn1cc(-c2cnc(-c3ccnn3C)nc2)cc1C(=O)N1CCCC1`, 85.82%; with `COc1cccc(S(=O)(=O)NC(=O)c2c(C)noc2C(C)C)c1`, -5.099%.

As to `O=C(CCc1ccccc1)C1CCCN(Cc2cncn2C2CC2)C1` (stereo not drawn), the “Percent Effect” value worked out at -3.844%. Take `O=C(N1CCc2ccccc2CC1)C1(O)Cc2ccccc2C1`: the “Percent Effect” value is listed as 1.099%. With `Cc1nccn1-c1ccccc1CNC(=O)c1cn(CCN)nn1` the figure was 1.636%; with `Cc1nc(CN2C[C@@H](NC(=O)C3CCC3)[C@H]3COC[C@H]32)cs1.O=C(O)C(F)(F)F`, -15.38%; with `Cc1cc(C(=O)NCCN2CCCC(C)C2)nn1C` (stereo not drawn), -3.799%. Take `CC(C)S(=O)(=O)NC(=O)CC(c1ccccc1)C(F)(F)F` (stereo not drawn): the “Percent Effect” value is 0.6807%. On to `COc1ccc(S(=O)(=O)NC(=O)c2c(C)noc2C(C)C)cc1OC`, for which the “Percent Effect” value was 2.156%. With `CCC1(CO)CCCN(c2ncccc2C#N)C1` (stereo not drawn) the figure was 13.06%; with `CC(C)n1cnnc1CN(C)Cc1cnc(-c2cccs2)nc1`, 3.781%; with `O=C1CCOCCN1Cc1ccc(Cl)c(F)c1`, -26.47%.

With `N#Cc1cccc(S(=O)(=O)N2CCCCC2CCN2CCCC2=O)c1` (stereo not drawn), the “Percent Effect” value is 2.931%. With `COCc1n[nH]c2c1CN(Cc1ccccn1)C2.O=C(O)C(F)(F)F` the figure was -21.53%. Consider `CC1CCc2nc(O)c(C(=O)NCc3ccccc3F)cc2C1` (stereo not drawn), for which the “Percent Effect” value came out at -2.667%. The figure for `Cc1nn(C)c2nc(-c3ccccn3)nc(NCCCOC(C)C)c12` is -17.61%.

`O=C(NCc1ccnc(-n2cccn2)c1)C1CC(=O)N(CC2CC2)C1` (stereo not drawn): the “Percent Effect” value is reported as 153.4%. On to `CC1CCCN(c2ccccc2OCC(=O)N2CCOCC2)C1` (stereo not drawn), for which the “Percent Effect” value is recorded as -4.736%. With `CCCN1CCC(c2nc3ccc(-c4cccc(OC)c4)cn3n2)CC1.O=C(O)C(F)(F)F` the figure was 95.04%. The figure for `Cc1nc(C)n(CC2CCCN(CCOc3cccc(F)c3)C2)n1` (stereo not drawn) is 75.5%.

As for `CNc1ncccc1CN1CCCCC1c1ccnc(N)n1` (stereo not drawn), the “Percent Effect” value came out at 116.5%. With `CCN1CCO[C@@H]2CN(C(=O)NCc3ccccc3)CC[C@@H]2C1` the figure was 91.66%.

As for `Cc1cc(CCC(=O)N2CCCC2)nc(C2CCCN2)n1` (stereo not drawn), the “Percent Effect” value came to 120.7%. The figure for `O=C(Cn1nc(-c2cccs2)ccc1=O)N1CCCCCC1` is 16.15%.

Consider `Cc1ccccc1CN1CC[C@@]2(O)CCN(C(=O)C3CCC3)C[C@H]2C1`, for which the “Percent Effect” value is listed as -8.444%. With `COC(=O)CCC(=O)N1CCC2(CN(Cc3cccc(F)c3)C2)C1` the figure was -9.48%; with `Cc1ccccc1C(=O)NC[C@@H]1CCN(C(=O)C2(O)CCCC2)C[C@H]1O`, -6.733%; with `COc1ccc(CNc2cc(-c3nc(C)no3)ccn2)c(OC)c1`, -6.518%. Consider `Cn1c(=O)[nH]c2cc(C(=O)OCCCn3ccccc3=O)ccc21`, for which the “Percent Effect” value came out at -6.987%. With `Cc1ccc(C(CNCc2cccn2C)N2CCOCC2)s1` (stereo not drawn), the “Percent Effect” value was 12.06%. The figure for `Cl.NCC1CCC(c2c(C(=O)NCCO)sc3ccccc23)CC1` (stereo not drawn) is 105.7%. In the case of `COc1ccc(Br)c(C(=O)N2CCC(c3n[nH]c(C4CC4)n3)CC2)c1`, the “Percent Effect” value is recorded as 9.985%.

Take `COCC(=O)N1CCC(c2cccc(Cc3ccc(F)cc3)n2)CC1`: the “Percent Effect” value is reported as -12.66%. The figure for `OC(COc1ccc2c(c1)OCO2)CN1CC(n2cccn2)C1` (stereo not drawn) is -5.514%; for `CCNC(=O)[C@@H]1C[C@H](NC(=O)Cc2ccsc2)CN1Cc1ccc(C)o1` it is 8.656%; for `c1cn(Cc2nnc(C3CCN(C4CCOCC4)CC3)n2C2CC2)cn1` it is 2.986%. `O=C(NCc1ccccc1F)NCC(O)c1cccc(F)c1` (stereo not drawn): the “Percent Effect” value came to 109.5%.

On to `COCCC1(C(=O)O)CCCN(CCOCc2ccccc2)C1` (stereo not drawn), for which the “Percent Effect” value was 2.553%.

With `COc1ccnc(CNc2nc(C)nc(C)c2C)c1`, the “Percent Effect” value is listed as -1.425%. With `O=C1CC(c2ccccc2F)c2c(n3ccsc3nc2=O)N1` (stereo not drawn) the figure was 13.25%. The figure for `Cc1nc(O)c2c(n1)CCN(Cc1cc(C)sc1C)CC2` is 92.9%; for `CNC(=O)[C@H]1CO[C@H]2CCN(c3ncc(F)cn3)C[C@H]2C1.O=C(O)C(F)(F)F` it is 80.41%. Take `Cn1c(SCC(O)COCc2ccccc2Cl)nnc1C1CC1` (stereo not drawn): the “Percent Effect” value is -19.68%.

Consider `CCc1nncn1CCNC(=O)Nc1ccc(OC)c(C)c1`, for which the “Percent Effect” value is recorded as -6.777%. The figure for `COCCS(=O)(=O)NC(=O)c1nnn(-c2ccc(F)cc2)c1C1CC1` is -1.625%; for `CC(C)(C)c1cnc(CNc2cccc(Cn3cnnc3)c2)o1` it is -22.9%. In the case of `CCn1cnnc1C1CCN(C(=O)c2cccc(-n3cccc3)c2)CC1`, the “Percent Effect” value was 173.7%. As to `CN1CCN(Cc2cnc3n2CCN(CCc2ccccc2)C3)CC1.O=C(O)C(F)(F)F.O=C(O)C(F)(F)F.O=C(O)C(F)(F)F`, the “Percent Effect” value is 127%.

Consider `Nc1nc2c(c(NCc3nc(-c4ccncc4)n[nH]3)n1)CCCC2`, for which the “Percent Effect” value is reported as -1.758%.

As for `NC(=O)C1CCN(CCCNC(=O)Nc2nncs2)CC1`, the “Percent Effect” value is 106.6%. As to `O=S(=O)(Nc1cnc(N2CCOCC2)nc1)c1ccc(C(F)(F)F)cc1`, the “Percent Effect” value is -10.38%. For `CCS(=O)(=O)N1CCCC(n2nnn(-c3ccccc3)c2=O)C1` (stereo not drawn), the “Percent Effect” value is recorded as 133%. The figure for `CC(C)c1nc(CNC(C(=O)N2CCOCC2)C(C)C)no1` (stereo not drawn) is -8.871%; for `CCOc1ccnc(N2CCCN(c3nc(CC)ns3)CC2)n1` it is 2.862%; for `CC(=O)Nc1nc(C)c(S(=O)(=O)NCCc2cccnc2)s1` it is 82%. The figure for `CC(C)CCC(C)NC(=O)c1ccc(OCC(N)=O)cc1` (stereo not drawn) is -5.752%. The figure for `Cc1ncnc2c1CCN(C(=O)N(C)C)CC2` is 95.78%. As for `COc1cc(CCO)c(OC)c2c1OCO2`, the “Percent Effect” value is recorded as -4.361%. The figure for `COCC(=O)Nc1ccc(-c2noc([C@@H]3CCCN3C)n2)cn1` is -1.727%. The figure for `Cc1nc(CCNC(=O)NCc2cccc(N(C)C)n2)cs1` is 98.24%; for `O=C(NCc1ccco1)N1CCCCC1c1nc(C2CC2)no1` (stereo not drawn) it is 74.85%; for `CCC[C@H]1CN(S(=O)(=O)c2ccc(CC)s2)C[C@@H]1N` it is -3.149%. With `Cc1ccccc1-c1cc(C(=O)N2CCn3c(C)nnc3C2)[nH]n1` the figure was -2.104%; with `Cc1noc(C)c1CN1CCCCC1c1nc(-c2ccccc2)no1` (stereo not drawn), 11.76%; with `CCOCC1CC2(CCN(C(=O)C3CCSCC3)CC2)CO1` (stereo not drawn), -12.12%. Take `NC(=O)C1(c2cnccn2)CCCN1Cc1ccc(Cl)c(F)c1` (stereo not drawn): the “Percent Effect” value stood at 137%.

Turning to `O=C1CSCN1CC(=O)N1CCCC1c1nc2ccccc2s1` (stereo not drawn), the “Percent Effect” value is -3.784%. With `CCn1cc(CN2CCC(c3nnc(CN(C)C)n3CC)CC2)cn1` the figure was -1.722%. `CCOCCNS(=O)(=O)c1cc(C)c2nc(O)cc(C)c2c1`: the “Percent Effect” value came out at 93.93%. With `Cc1ccc(C(=O)N2C[C@@H]3CN(c4ncccn4)C[C@@H]3C2)cc1` the figure was 3.247%.
